We go through 25 molecules from PubChem BioAssay (NCATS).

Inconclusive results are not listed. A number with no mark means an inactive call. The source made the active and inactive calls. Calls come from the whole dose curve; as a rule, active = well fitted curve in the direction sought with a large enough effect; inconclusive = small, poorly fitted or top-dose-only effect, or another doubt; inactive = no such curve, though single readings can be large; an effect the other way counts as inactive or inconclusive. *1 amine or outer side, *2 acyl side, *3 side chain or, on linkers, in order; H or OH if unused. Where a SMILES comes first, the peptide text is derived from it. Bridges are numbered along the chain shown (N, C = ends). X6 = O=C(CCC[*:2])[*:1]

Assay [1] is described as follows: P-glycoprotein substrates identified in KB-3-1 adenocarcinoma cell line, qHTS therapeutic library screen (AID 1346986). Note: nearly all actives have a fitted effect of over 60% in size. The gist of the method:
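Counter-screen: cherry-picked hits retested in the KB pair and in HEK-293 pcDNA/MDR-19 cells ± tariquidar. Primary screen used 72 h CellTiter-Glo viability in KB-3-1 and KB-8-5-11.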

A short description of assay [2]: P-glycoprotein substrates identified in KB-8-5-11 adenocarcinoma cell line, qHTS therapeutic library screen (AID 1346987). For activity change, negative = cytotoxicity: series mostly up to about 44 µM; % is set by controls: 0 for no effect and ±100 for the full control effect. Note: nearly all actives have a fitted effect of over 65% in size. In short, it runs like this: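 P-gp-mediated resistance screen: KB-8-5-11 cells treated 72 h with compounds in dose-response. CellTiter-Glo viability.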

For the molecule `COc1ccc(/C=C/C(=O)O[C@H]2[C@@H]3C=CO[C@@H](O[C@@H]4O[C@H](CO)[C@@H](O)[C@H](O)[C@H]4O)[C@@H]3[C@@]3(CO)O[C@@H]23)cc1O`, the Potency entry in assay [1] and in assay [2] was “inactive” each time.
As for `COc1cccc(-c2ccc([C@@H](Oc3cc(-c4ccc(C[C@H](N)C(=O)O)cc4)nc(N)n3)C(F)(F)F)cc2)c1`, the Potency entry in assay [1] and in assay [2] was “inactive” in each case.
In the case of `CC1(C)O[C@@]2(C)CC[C@@H]1C[C@@H]2OC1OC(CO)C(O)C(O)C1O` (stereo not given in full), the Potency entry in assay [1] and in assay [2] was “inactive” each time.
`C/C(=C\CCC(C(=O)O)C1CCC2(C)C3=C(CCC12C)C1(C)CCC(=O)C(C)(C)C1CC3)C(=O)O` (stereo not given): the Potency entry in assay [1] and in assay [2] was “inactive” each time.
Consider `O=c1c2ccccc2nc2n1CCC2O` (stereo not given), for which the Potency result in assay [1] and in assay [2] was “inactive” each time.
Turning to `C[C@@H]1O[C@@H](O[C@@H]2[C@@H](O)[C@@H](O)[C@H](O[C@@H]3[C@@H](O)[C@@H](O[C@]4(CO)O[C@H](CO)[C@@H](O)[C@@H]4OC(=O)/C=C/c4ccc(O)cc4)O[C@H](CO)[C@H]3OC(=O)/C=C/c3ccc(O)cc3)O[C@H]2C)[C@H](O)[C@H](O)[C@H]1O`, the outcome in assay [1] and in assay [2] was “inactive [at 9.29 µM]” throughout.
For `CCC(=O)NS(=O)(=O)c1ccc(-c2c(-c3ccccc3)noc2C)cc1`, the Potency result in assay [1] and in assay [2] was “inactive” each time.
For `OC1COC(OCC2OC(OCCc3ccccc3)C(O)C(O)C2O)C(O)C1O` (stereo not given), the Potency entry in assay [1] and in assay [2] was “inactive” each time.
On to `CNC(=O)[C@H]1O[C@@H](n2cnc3c(NCc4ccc(N)c(I)c4)ncnc32)[C@H](O)[C@@H]1O`, for which the outcome in assay [1] and in assay [2] was “inactive [at 9.29 µM]” each time.
For the molecule `COC1CC(OC2CCC3(C)C(=CCC4C3CCC3(C)C(C(C)O)CCC43O)C2)OC(C)C1OC1OC(C)C(OC2OC(COC3OC(COC4OC(CO)C(O)C(O)C4O)C(O)C(O)C3O)C(O)C(O)C2O)C(OC)C1O` (stereo not given), in assay [1], the outcome was “inactive [at 9.29 µM]”. For the same molecule, the activity change, negative = cytotoxicity in assay [2] was 4.62% [at 9.29 µM].
As to `CC1(C)NC2N(C1=O)c1ccccc1C2(O)CC(C(=O)O)n1cnc2ccccc2c1=O` (stereo not given), the Potency entry in assay [1] and in assay [2] was “inactive” each time.
With `CC1(C)CC[C@]2(C(=O)O[C@@H]3O[C@H](CO)[C@@H](O)[C@H](O)[C@H]3O)CC[C@]3(C)C(=CCC4[C@@]5(C)C[C@@H](O)[C@H](O)[C@@](C)(CO)C5CC[C@]43C)C2C1` (stereo not given in full), the Potency result in assay [1] and in assay [2] was “inactive” each time.
Take `CC1(C)OC(=O)C(OCC2CC2)=C1c1ccc(S(C)(=O)=O)cc1`: the Potency entry in assay [1] and in assay [2] was “inactive” throughout.
As to `CCc1c(CC(N)=O)c2cc(OCCCP(=O)(O)O)ccc2n1Cc1ccccc1`, the Potency result in assay [1] and in assay [2] was “inactive” throughout.
Take `O=C(CCO[C@@H]1O[C@H](CO)[C@@H](O)[C@H](O)[C@H]1O)c1ccc(O)cc1`: the Potency entry in assay [1] and in assay [2] was “inactive” in each case.
Regarding `CC(=O)c1c(C)cc(O)cc1O[C@@H]1O[C@H](CO)[C@@H](O)[C@H](O)[C@H]1O`, the Potency result in assay [1] and in assay [2] was “inactive” throughout.
`CC(C(=O)O)C1CCC2(C)C3C(=O)C=C4C(CCC(=O)C4(C)C)C3(C)CCC12C` (stereo not given): the Potency result in assay [1] and in assay [2] was “inactive” throughout.
With `COC(=O)C1=CO[C@@H](O[C@@H]2O[C@H](CO)[C@@H](O)[C@H](O)[C@H]2O)[C@@H]2[C@@H](C)[C@@H](O)C[C@H]12`, the Potency result in assay [1] and in assay [2] was “inactive” in each case.
As for `CC1NC(=O)CNC(=O)C(C(C)C)NC(=O)C2CCCN2C(=O)C(C(C)C)NC(=O)C(Cc2c[nH]c3ccccc23)NC1=O` (stereo not given) (cyclo(GAWVPV); configuration not given here), the Potency entry in assay [1] and in assay [2] was “inactive” throughout.
For the molecule `OC[C@H]1O[C@@H](Oc2ccc3c(c2)OC[C@H]2c4cc5c(cc4O[C@@H]32)OCO5)[C@H](O)[C@@H](O)[C@@H]1O`, the Potency result in assay [1] and in assay [2] was “inactive” each time.
Turning to `CC(=O)O[C@@H]1[C@H](O[C@@H]2OC[C@](O)(CO)[C@H]2O)[C@@H](O[C@@H]2O[C@@H](C)[C@H](O)[C@@H](O)[C@H]2O)[C@H](OC(=O)[C@]23CCC(C)(C)C[C@H]2C2=CCC4[C@@]5(C)C[C@H](O)[C@H](O[C@@H]6O[C@H](C(=O)O)[C@@H](O)[C@H](O)[C@H]6O)[C@@](C)(C(=O)O)C5CC[C@@]4(C)[C@]2(C)CC3)O[C@@H]1C` (stereo not given in full), the outcome in assay [1] was “inactive [at 9.29 µM]”. Moreover, the activity change, negative = cytotoxicity in assay [2] is 1.88% [at 9.29 µM].
For `OC[C@H]1O[C@@H](Oc2cc(O)cc(/C=C/c3ccc(O)cc3)c2)[C@H](O)[C@@H](O)[C@@H]1O`, the Potency result in assay [1] and in assay [2] was “inactive” throughout.
Consider `C[C@]12CC[C@@H]3c4ccc(O[C@@H]5O[C@H](C(=O)O)[C@@H](O)[C@H](O)[C@H]5O)cc4CC[C@H]3[C@@H]1CCC2=O`, for which the Potency entry in assay [1] and in assay [2] was “inactive” each time.
As for `CC1=CC(=O)CC(C)(C)C1CCC(C)OC1OC(COC(=O)c2cc(O)c(O)c(O)c2)C(O)C(O)C1O` (stereo not given), the Potency entry in assay [1] and in assay [2] was “inactive” throughout.
`CC[C@H](C)[C@@H]1NC(=O)[C@H](Cc2ccc(OC)cc2)NC(=O)CCCSC[C@@H](C(=O)N2CCC[C@H]2C(=O)N[C@@H](CC(C)C)C(=O)NCC(N)=O)NC(=O)[C@H](CC(N)=O)NC(=O)[C@H](CCC(N)=O)NC1=O` (Y(Me)IQNCPLG-NH2; linker N-5 via X6): the Potency entry in assay [1] and in assay [2] was “inactive” each time.
